Hits are enriched below; roughly 4.3% of the tested compounds scored in any of these assays.
NadD block = NadD (S. aureus) enzyme inhibition. inhibition, % at 20 µM. 360,000 compounds, 0.78% hits. purified NadD enzyme, colorimetric absorbance read-out; in the data active = inhibition above about 26%
FAS TE block = FAS thioesterase (human) inhibition. AID 602261. 360,000 compounds, 0.67% hits. inhibition, % at 15 µM. P49327. recombinant FAS-TE, OMFH fluorogenic substrate, fluorescence endpoint;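 active = compounds whose normalised, plate-corrected inhibition of enzyme fluorescence in the single-dose primary screen is 50% or more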;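 note: 0% = DMSO with enzyme and 100% = substrate without enzyme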
rCAG RNA binder = molecules binding r(CAG) RNA repeats. r(CAG) RNA repeat, TO-PRO-1 dye displacement fluorescence. inhibition, % at 3 µM. 370,000 compounds, 1.3% hits;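 active = inhibition above the plate cutoff, the mean of all test compounds on that plate plus 3 SD, cut at about 35% in these data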;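 note: 0% = DMSO alone and 100% = 100 µM mitoxantrone as full dye displacement; higher means more dye released from RNA so lower well fluorescence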
NR3A LBD binder = modulates the human NR3A ligand-binding domain; NR3A LBD differential scanning fluorimetry, Tm shift; 0% = protein alone, 100% = glycine-bound protein; Tm shift relative to glycine control, % at 25 µM; 340,000 compounds, 2.5% hits; AID 1259313;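 active = melting temperature shift of at least 10% of the positive control shift, at one fixed dose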
FAS-TE conf = confirmation of human fatty acid synthase thioesterase inhibitors; shares compounds with FAS TE block; recombinant FAS-TE, OMFH fluorogenic substrate, fluorescence; inhibition, % at 15 µM; 2,300 compounds, 45% hits; AID 624325;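 active = compounds inhibiting the enzyme by at least 50% at 15 µM in any one of the replicates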;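 note: 0% = enzyme with DMSO only and 100% = wells lacking enzyme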
An asterisk follows results filed as active; . = no result given.

SMILES	NadD block	FAS TE block	rCAG RNA binder	NR3A LBD binder	FAS-TE conf
O=C(N/N=C/c1ccc(OC(=O)c2ccccc2Cl)cc1)c1ccccn1	1.8	-7.3	.	-6.7	.
O=C(NS(=O)(=O)c1ccccc1[N+](=O)[O-])[C@H]1O[C@@H](n2ccc(=O)[nH]c2=O)[C@H](O)[C@@H]1O	.	.	1.8	.	.
CCOC(=O)CCc1ccc(NC(=O)/C=C/c2ccc([N+](=O)[O-])o2)cc1	16.0	-6.4	5.9	0.3	.
COc1ccc(C)cc1S(=O)(=O)N(CC(=O)Nc1cc([N+](=O)[O-])ccc1C)c1ccc(C)c(C)c1	0.4	65.1*	12.5	-4.1	19.2
COC(=O)CCC(=O)Nc1sc(Cc2ccccc2)c(C)c1C(N)=O	8.8	-5.0	6.6	-0.9	.
O=c1oc(-c2ccc(Cl)cc2[N+](=O)[O-])nc2ccccc12	-9.3	62.1*	7.0	.	19.6
COc1cc([N+](=O)[O-])cc(/C=N/NC(=O)c2cc(C)nc3ccccc23)c1O	3.5	53.9*	25.6	-7.4	66.6*
Cc1ccc(C(=O)N2CCC3(CC2)Oc2ccc(F)cc2C(=O)C32CC(c3ccc(Cl)cc3)=NO2)s1 (stereo unspecified)	28.4	87.4*	2.6	0.8	22.4
CCCCOCCCNC(=O)C[C@H]1C[C@@]2(C(=O)OC)C(=C[C@H](C(C)C)O[C@@H]2C2CC2)N(Cc2ccc3c(c2)OCO3)C1=O	.	.	-1.0	.	.
CCC(C)c1ccccc1NC(=O)COC(=O)c1ccc2[nH]c3c(c2c1)CCCC3 (stereo unspecified)	2.6	34.3	3.0	7.4	.
N#CC1(NC(=O)COC(=O)c2cc([N+](=O)[O-])ccc2N2CCOCC2)CCCCC1	-3.3	68.1*	0.8	-0.7	80.2*
O=C(CN1CCSC1=NCc1ccccc1)c1ccc(Cl)c(Cl)c1	-5.8	53.9*	3.0	-3.7	41.1
Cc1[nH][nH]c(=O)c1C(c1ccc(-c2cccc(C(=O)O)c2)o1)c1c(C)[nH][nH]c1=O	2.4	21.5	3.1	-1.8	.
Oc1c(Br)cc(Br)cc1CNc1nccs1	-3.6	5.8	2.3	-1.5	.
COc1cc(S(=O)(=O)Nc2ccc(C)cc2)ccc1N=Cc1c(C)[nH]n(-c2ccc(C)cc2)c1=O	28.4	77.2*	6.5	28.3*	11.3
CC(=O)c1c(C)[nH]c(C(=O)NNC(=O)c2ccc(C)cc2)c1C	-4.5	-3.7	2.8	3.6	.
Nc1ccc(N2CCCCC2)c(S(=O)(=O)Nc2ccccc2Cl)c1	11.2	20.5	9.9	-5.4	.
COC(=O)C1CCN(C(=O)COC(=O)c2cc([N+](=O)[O-])ccc2N2CCOCC2)CC1	2.9	68.8*	-0.2	-0.8	71.1*
CCCC(C)C1c2c(c(C)c(C)oc2=O)Oc2c(C)c(C)oc(=O)c21 (stereo unspecified)	1.6	58.6*	-4.3	-4.4	55.9*
Cc1cccc(Oc2cc(NC(=O)Cn3cnc([N+](=O)[O-])n3)cc([N+](=O)[O-])c2)c1	1.7	59.3*	33.2	27.4*	44.4
Cc1ccc(Cl)cc1N1CCN(S(=O)(=O)c2ccc3[nH]c(=O)ccc3c2)CC1	8.8	4.7	6.2	-1.2	.
COc1ccc(OC)c(S(=O)(=O)N2CCCCC2C(=O)N2CCN(Cc3ccc(F)cc3)CC2)c1 (stereo unspecified)	.	.	6.8	.	.
CC(C)(C)c1ccc(C(=O)N2CCC2(C)C(=O)NS(=O)(=O)c2ccc(C#N)cc2)cc1 (stereo unspecified)	-3.6	53.3*	19.5	.	65.2*
CC(C)(C)OC(=O)N1CCC2(CC1)Oc1ccc(F)cc1C(=O)C21CC(c2ccccc2)=NO1 (stereo unspecified)	-4.5	58.7*	7.8	1.9	10.3
CC1(C(=O)NS(=O)(=O)c2ccc(C#N)cc2)CCN1C(=O)c1cccc(F)c1 (stereo unspecified)	-2.6	-3.4	2.6	.	.
SMILES	NadD block	FAS TE block	rCAG RNA binder	NR3A LBD binder	FAS-TE conf
CC(C)(C)OC(=O)NCCC(=O)N/N=C/c1cccc2cccnc12	3.8	-3.6	-6.5	0.2	.
CCc1ccc(S(=O)(=O)c2nnn3c2nc(N2CCOCC2)c2ccccc23)cc1	0.6	59.8*	1.3	-2.6	36.4*
CC(C)(C)c1ccc(-c2noc(-c3ccno3)n2)cc1	-0.7	14.5	0.2	12.5*	.
O=S1(=O)c2ccc(Br)cc2OC[C@H](Cc2ccccc2)N1Cc1cn(Cc2ccc(Br)cc2)nn1	.	.	1.9	.	.
CC1(C)C([N+](=O)[O-])C(c2ccc(F)cc2)NC(c2ccc(F)cc2)C1[N+](=O)[O-] (stereo unspecified)	4.1	37.5	-3.0	-8.0	.
O=C(Nc1ccccc1)c1ccc(Nc2c([N+](=O)[O-])cc([N+](=O)[O-])c3ccccc23)cc1	24.5	68.8*	14.3	10.7*	38.4
CC(C)OC(=O)[C@H]1[C@H](c2ccc(Cl)cc2)[C@@](C#N)(C(N)=O)[C@@H]2C=CC(C(N)=O)=CN21	5.9	59.1*	.	-0.7	58.7*
CC(C)Cn1c(N)c(C(=O)COC(=O)c2cc(-c3ccccc3)nc3ccccc23)c(=O)n(C)c1=O	15.8	50.6*	2.0	3.5	13.8
CCOC(=O)[C@@]12CN(C(=O)OC(C)(C)C)CC=C1N(Cc1ccc(OC)cc1)C(=O)[C@H]2CC(=O)NCCC(C)C	.	.	-1.8	.	.
Cc1ccc(S(=O)(=O)Nc2ccc3c(c2)C(=O)N([C@H](C)CO)C[C@H](C)[C@H](CN(C)C(=O)Nc2cccc4ccccc24)OCCCC[C@@H](C)O3)cc1	11.8	61.4*	12.5	.	5.0
COc1ccc(/C=N\NC(=O)c2ccccc2)cc1COc1ccccc1	-5.6	10.0	1.6	-2.7	.
O=C(NCCc1c[nH]c2ccccc12)OCc1cn(Cc2c(F)cccc2F)nn1	.	.	1.5	.	.
Cc1ccc([N+](=O)[O-])cc1NC(=O)CCCOc1ccccc1	-10.0	67.7*	6.4	2.4	32.1*
CN(CCO)c1cccc2c1S(=O)(=O)N(Cc1cn(Cc3ccc(F)cc3)nn1)Cc1ccccc1O2	.	.	-0.9	.	.
CC(C)(C)c1ccc(-c2nnc(SCC(=O)Nc3ccc4c(c3)OCCO4)n2-c2ccc(Cl)cc2)cc1	.	.	10.5	.	.
COc1ccccc1-c1cc(SC)c(C#N)c(=O)o1	-2.2	54.9*	1.0	1.5	47.2*
COc1ccc2c(c1)OC[C@H]1[C@H]2N2C(=O)c3cc(F)ccc3NC(=O)[C@@]2(C)[C@H]1c1ccccc1	4.8	74.4*	7.1	-4.3	1.7
CCCC(CCC)=NNc1ccc(S(=O)(=O)Nc2ccccc2OC)cc1[N+](=O)[O-]	5.3	38.1	4.0	-12.4	.
Cc1c(Cl)c([N+](=O)[O-])nn1CCCC(=O)Nc1cccc(Cl)c1	-6.3	50.9*	-0.9	-22.1	42.0*
COc1ccc(Br)cc1C1CC(=O)N2CN(C)CSC2=C1C#N (stereo unspecified)	3.9	-1.8	17.5	-1.2	.
Cc1ccc(C(=O)N2CCC3(CC2)Oc2ccc(F)cc2C(=O)C32CC(c3ccccc3)=NO2)s1 (stereo unspecified)	13.4	71.8*	9.0	-0.6	22.4
Cc1ccc2nc(N/C(N)=N/S(=O)(=O)c3ccc([N+](=O)[O-])cc3)nc(C)c2c1	14.0	67.0*	11.4	-2.7	55.0*
C#CCN(C[C@H]1[C@H](OC(=O)Nc2cccs2)[C@H](OC(=O)Nc2cccs2)CN(C(=O)OC(C)C)N1C(=O)OC(C)C)S(=O)(=O)c1ccc(C)cc1	.	.	18.8	.	.
